Screen size: about 1,500 compounds; about 460 (31%) were called active. About 1% were inconclusive and are not listed. Not all results are given here. Potency and affinity values are given separately. Values without a mark were called inactive.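 How the source made its calls: active means curve reaches 40% activation over neutral controls at an AC40 no higher than the top valid tested concentration; inconclusive means no clear call, values can overlap the other calls; inactive means signal moving opposite to the expected increase, and the rest.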

This experiment is described as follows: GLuc-reported insulin release enhancers, glucose-stimulated beta cells – cell-based, INS-1E, Gaussia luciferase, luminescence, cherry-pick, set 2, dose response (AID 977607).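 Further: 0% = median of the plate neutral control wells.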 The note with it: INS-1E GLuc insulin secretion reporter, 2-3 h, hits give high values; at 35 µM, 100% = signal doubled over neutral wells unless noted.
Take `Cc1nc2ccccc2c(=O)n1/N=C/c1ccc(N(C)C)cc1`: the max activation is -10.6% [at 1.2 µM, 100% = signal doubled over neutral wells].
Turning to `CCc1nc2c(OCCC3CCCCC3)cccn2c1N(C)C(=O)c1ccco1`, the max activation was -35%.
For `Cc1ccccc1CN(C)Cc1cc(=O)oc2c(C)c(C)ccc12`, the max activation was -33.3%.
In the case of `O=C(c1ccccc1)N(C(=O)c1ccccc1)N1CCCC1` it was 28.2% [at 0.046 µM, 100% = signal doubled over neutral wells]; in that of `O=C(O)CCN1c2ccccc2Sc2ccccc21`, -23% [at 3.8 µM, 100% = signal doubled over neutral wells].
In the case of `O=C(CCc1ccccc1)NNC(=O)COc1ccccc1Cl`, the max activation was 22.3% [at 0.42 µM, 100% = signal doubled over neutral wells].
Consider `COc1ccc(/C=N/Nc2ncnc3c2[nH]c2ccccc23)c(OC)c1OC`, for which the max activation was -28.4% [at 0.005 µM, 100% = signal doubled over neutral wells].
Consider `c1ccc2c(N3CCCCC3)nc(N3CCCC3)nc2c1`, for which the max activation was 34.7%.
`O=S(=O)(N1CCOCC1)n1c(Cc2ccccc2)nc2ccccc21`: the max activation is -18.5% [at 0.046 µM, 100% = signal doubled over neutral wells].
On to `CCOC(=O)C1CCCN(C(=O)c2cccnc2Oc2ccccc2)CC1` (stereo not drawn), for which the max activation is 48.6% [at 1.2 µM, 100% = signal doubled over neutral wells].
Regarding `COc1ccc(CCNCc2cc3ccc(C)cc3[nH]c2=O)cc1OC`, the max activation is 20.9% [at 11 µM, 100% = signal doubled over neutral wells].
For `COC(=O)[C@]1(Cc2ccccc2)N[C@H](CN(C)C(=O)Nc2ccc(C)cc2)[C@@H]2C(=O)N(C)C(=O)[C@@H]21`, the max activation was -13.8% [at 11 µM, 100% = signal doubled over neutral wells].
To `O=C(Nc1ccc(S(=O)(=O)N2CCOCC2)cc1)c1ccc(=O)[nH]c1` belongs -14.6% [at 0.046 µM, 100% = signal doubled over neutral wells]; to `O=C(NCc1ccc(Cl)cc1)c1cc(=O)[nH]c2ccc(S(=O)(=O)N3CCOCC3)cc12`, 27.5% [at 0.005 µM, 100% = signal doubled over neutral wells]; to `CCN(Cc1ccccc1)S(=O)(=O)c1ccccc1Br`, -30.7%.
Take `CC/C(O)=C1\C(=O)CC(C)(C)CC1=Nc1ccccc1C`: the max activation is -12.4% [at 0.046 µM, 100% = signal doubled over neutral wells].
As for `CCc1onc(C)c1C(=O)Nc1ccc(N2CCOCC2)cc1`, the max activation was -20.7% [at 11 µM, 100% = signal doubled over neutral wells].
For `CCCC(=O)Nc1ccc(N2CCN(S(C)(=O)=O)CC2)cc1`, the max activation is -16% [at 11 µM, 100% = signal doubled over neutral wells].
Consider `CCn1c(C)nc2cc(S(=O)(=O)C(F)(F)F)ccc21`, for which the max activation is -18% [at 0.135 µM, 100% = signal doubled over neutral wells].
`COC(=O)c1scc(C)c1NC(=O)CC1NCCNC1=O` (stereo not drawn): the max activation was -9.21% [at 0.0016 µM, 100% = signal doubled over neutral wells].
Turning to `O=C(O)c1ccc(S(=O)(=O)NCc2ccc3c(c2)OCO3)cc1`, the max activation is -14.4% [at 0.42 µM, 100% = signal doubled over neutral wells].
`O=C(c1ccc2c(c1)OCO2)N1CCN(S(=O)(=O)c2ccccc2)CC1`: the max activation was -16.9% [at 0.42 µM, 100% = signal doubled over neutral wells].
Consider `COc1ccc(S(=O)(=O)N(C)c2ccc(C(=O)NCC3CCCO3)cc2)cc1OC` (stereo not drawn), for which the max activation is -7.27% [at 1.2 µM, 100% = signal doubled over neutral wells].
Consider `COC(=O)COc1ccc(C)cc1-n1nc2ccccc2n1`, for which the max activation was 22.5%.
`CC(=O)c1cccc(Nc2ncnc3ccc(Br)cc23)c1`: the max activation is -20.3% [at 0.0016 µM, 100% = signal doubled over neutral wells].
Take `COc1cccc(-c2nnn(CC(=O)O)n2)c1`: the max activation was -16%.
Turning to `CCOc1cc(C(=O)N(C)CC(=O)Nc2cccc3ccccc23)ccc1OC`, the max activation was 18.1% [at 11 µM, 100% = signal doubled over neutral wells].
For `CN(C)S(=O)(=O)c1cccc(-c2csc(N/N=C/c3ccco3)n2)c1`, the max activation was -17.2% [at 3.8 µM, 100% = signal doubled over neutral wells].
As for `CCc1cccc(NC(=O)C2CCCN2S(=O)(=O)c2ccc3c(c2)n(C)c(=O)c(=O)n3C)c1` (stereo not drawn), the max activation was -17.8%.
In the case of `CCOc1cc(OCC)cc(C(=O)Nc2cccnc2)c1`, the max activation is 14.6% [at 1.2 µM, 100% = signal doubled over neutral wells].
Consider `C=C1[C@@H](O)[C@H](CC(C)C)N(Cc2ccccc2Br)S1(=O)=O`, for which the max activation is -22.8%.
`COc1ccc(-n2c(-c3ccc(Cl)cc3)c[nH]c2=S)cc1`: the max activation is 14.5%.
To `CCCOc1ccc(/C=N/NC(=O)C(=O)Nc2ccccn2)cc1` belongs 19.6%; to `CC(C)CCC(O)(CCC(C)C)C(=O)NN1CCCCC1`, 26.3% [at 0.015 µM, 100% = signal doubled over neutral wells].
To `O=c1cc(Cl)[nH]c(=O)n1Cc1ccccc1` belongs -18% [at 0.135 µM, 100% = signal doubled over neutral wells]; to `Cc1cc(C(=O)Nc2cccc(O)c2)c(C)o1`, 50.1% [at 0.135 µM, 100% = signal doubled over neutral wells].
Regarding `Cc1ccc(NC(=O)c2ccccc2-c2ccccc2C(=O)O)cc1C`, the max activation is -15.4% [at 0.046 µM, 100% = signal doubled over neutral wells].
As for `CCCn1nc(C(=O)NC2CC2)c2ccccc2c1=O`, the max activation was -11.7% [at 0.135 µM, 100% = signal doubled over neutral wells].
As to `CCCn1nc(C(=O)NC2CCCC2)c2ccccc2c1=O`, the max activation was 14.9% [at 0.135 µM, 100% = signal doubled over neutral wells].
Take `CCNc1nc(C)nc2c1oc1ccccc12`: the max activation is 20.6% [at 11 µM, 100% = signal doubled over neutral wells].
Regarding `CC(C)Oc1cccc(C(=O)C2CCCN(C(=O)CCc3cnn(C)c3)C2)c1` (stereo not drawn), the max activation is -16.9% [at 0.0016 µM, 100% = signal doubled over neutral wells].
For the compound `COc1ccc(Cl)cc1C(=O)Nc1cccc(-c2ccc3nncn3n2)c1`, the max activation is -16.9% [at 0.015 µM, 100% = signal doubled over neutral wells].
As to `COCCn1c(=O)[nH]c2cc(C(=O)Nc3cc(OC)c(OC)c(OC)c3)ccc2c1=O`, the max activation was -21.3% [at 11 µM, 100% = signal doubled over neutral wells].
To `CCCCCCc1cc2cc(C(=O)Nc3cccc(OC)c3)c(=O)oc2cc1O` belongs -54.3% [at 1.2 µM, 100% = signal doubled over neutral wells].
`Cc1ccnc(NC(=O)Nc2ccc(Br)cc2Cl)c1`: the max activation was -16.6% [at 0.0016 µM, 100% = signal doubled over neutral wells].
Regarding `COc1ccccc1C(OC(=O)c1cccs1)C(=O)NCC1CCCO1` (stereo not drawn), the max activation is -15.4% [at 0.015 µM, 100% = signal doubled over neutral wells].
Consider `Cc1cccc(C2N=C(N)Nc3nc4ccccc4n32)c1` (stereo not drawn), for which the max activation is -24% [at 0.005 µM, 100% = signal doubled over neutral wells].
For the compound `O=C(Cc1c[nH]c2ccccc12)N[C@@H](Cc1c[nH]c2ccccc12)C(=O)O`, the max activation is 39.3% [at 0.135 µM, 100% = signal doubled over neutral wells].
Take `C=CCn1c(O)c(N=NC(=O)CNC(=O)c2ccco2)c2ccccc21`: the max activation is 10.5%.
In the case of `O=C1NC(c2ccccc2)c2c(-c3ccccc3)n[nH]c21` (stereo not drawn) it was -9.3% [at 0.005 µM, 100% = signal doubled over neutral wells]; in that of `O=c1[nH]nc(-c2cccs2)c2ccccc12`, 31.3%; in that of `CCCc1cc(=O)n2[nH]c(C)c(-c3ccc(Cl)cc3)c2n1`, 24.5% [at 0.0016 µM, 100% = signal doubled over neutral wells].
Regarding `O=C(Nc1ccccc1)Nc1nnc(-c2cccs2)s1`, the max activation is -23.9% [at 11 µM, 100% = signal doubled over neutral wells].
With `CCc1nnc(NC(=O)C(c2ccccc2)c2ccccc2)s1`, the max activation is -21.5%.
For `O=S(=O)(Nc1ncnc2sc3c(c12)CCC3)c1cc(F)ccc1F`, the max activation is 30.2% [at 0.135 µM, 100% = signal doubled over neutral wells].
Turning to `NC(=O)c1ccc2nc(-c3ccccc3)c(-c3ccccc3)nc2c1`, the max activation is 28.4%.
To `O=C(O)CCCNC(=O)c1nn(Cc2ccccc2)c(=O)c2ccccc12` belongs -18.7% [at 0.0016 µM, 100% = signal doubled over neutral wells]; to `CCOC(=O)Cn1c(=O)n(Cc2ccccc2)c(=O)c2cccnc21`, -12.9% [at 0.0016 µM, 100% = signal doubled over neutral wells].

The values above are taken from PubChem BioAssay AID977607 (Broad Institute, 2014).
